In test [1] the target is Lysosomal acid glucosylceramidase (Homo sapiens) (UniProt P04062). Put plainly: Glucocerebrosidase-p2 (AID 348; in the data active = potency below about 10 µM; note: potency is the fitted concentration of half-maximal effect). As to conditions: purified GBA, blue fluorogenic substrate, 40 min. The method in brief:
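Compounds titrated from 0.6 nM upwards against 0.2 nM enzyme in pH 5.9 citric acid/KH2PO4, taurocholate, tween-20; blue fluorogenic substrate 80 uM, 40 min room temperature, stopped and read Ex 365/Em 440 for AC50.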

Test [2] can be described thus: AP1 Signaling Pathway (AID 357).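 Note: ME-180 reporter cells stimulated with EGF at its EC50 level; % is set by controls: 0 for no effect and ±100 for the full control effect.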 As to conditions: ME-180 AP-1-bla reporter, EGF-induced, beta-lactamase ratio, 5 h; at 7.69 µM (top of the series) unless noted. The gist of the method:
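In this screen, ME-180 cells in Opti-MEM with 0.5% dialyzed FBS received EC50 EGF and compound titrations for 5 h. AP-1 reporter beta-lactamase was detected via CCF4 ratio, giving AC50 for positive and negative modulators.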

In test [3] the target is Cytochrome P450 1A2 (Homo sapiens) (UniProt P05177). Briefly: p450-cyp1a2 (AID 410; calls by dose curve; note: potency is the fitted concentration of half-maximal effect). The settings on record: recombinant CYP1A2, luciferin-ME demethylation, luminescence; series mostly up to 11.4 µM. The method in brief:
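Luminescent readout of luciferin formed from Luciferin-ME by human CYP1A2; data normalized against complete inhibition by 57 uM furafylline. Enzyme 20nM, substrate 100uM at Km, 100mM KPO4 buffer, 60 min reaction at room temperature.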

The nature of test [4]: NFAT Signaling Pathway (AID 444).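 Note: carbachol stimulus at about its EC50 of 1 µM final; % is set by controls: 0 for no effect and ±100 for the full control effect.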 The settings on record: Jurkat NFAT-bla M1, carbachol, beta-lactamase ratio, 5 h; at 7.69 µM (top of the series) unless noted. The gist of the method: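 Jurkat cells with NFAT-driven β-lactamase reporter and co-expressed M1 receptor, stimulated with carbachol (final 1 uM, ~EC50), compound titration, 5 h at 37 °C. CCF4 loaded 1 h at RT; 460/530 nm ratio gave %activity and AC50.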

The nature of test [5]: Stat Signaling Pathway (AID 446).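 Note: ME-180 cervical cancer cells given 40 pM IL-6 alongside compound; SIE-controlled beta-lactamase reporter measured as 460/530 nm FRET emission ratio; % is set by controls: 0 for no effect and ±100 for the full control effect.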 As to conditions: ME-180 (cervical carcinoma) SIE beta-lactamase reporter, IL-6 stimulated, 5 h; at 7.69 µM (top of the series) unless noted. The gist of the method:
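ME-180 SIE-bla cells; overnight plating; cpd + IL-6 40 pM, 5 h, 37 C; LiveBLAzer 2.5 h RT; 460/530 nm emission ratio. Normalized to 300 pM IL-6 and 125 nM JAK inhibitor controls.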

The target in test [6] is Glucocorticoid receptor (Homo sapiens) (UniProt P04150). Put plainly: GR-GFP Redistribution (AID 450;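 active = compounds whose dose series gives a full or clear partial fitted curve of increased nuclear translocation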; note: potency is the fitted concentration of half-maximal effect). The settings on record: U2OS GR-GFP nuclear translocation, laser cytometry, 2 h.
Chain of Glucocorticoid receptor (Homo sapiens) (P04150 whole entry, looked up, the tested form may be a part): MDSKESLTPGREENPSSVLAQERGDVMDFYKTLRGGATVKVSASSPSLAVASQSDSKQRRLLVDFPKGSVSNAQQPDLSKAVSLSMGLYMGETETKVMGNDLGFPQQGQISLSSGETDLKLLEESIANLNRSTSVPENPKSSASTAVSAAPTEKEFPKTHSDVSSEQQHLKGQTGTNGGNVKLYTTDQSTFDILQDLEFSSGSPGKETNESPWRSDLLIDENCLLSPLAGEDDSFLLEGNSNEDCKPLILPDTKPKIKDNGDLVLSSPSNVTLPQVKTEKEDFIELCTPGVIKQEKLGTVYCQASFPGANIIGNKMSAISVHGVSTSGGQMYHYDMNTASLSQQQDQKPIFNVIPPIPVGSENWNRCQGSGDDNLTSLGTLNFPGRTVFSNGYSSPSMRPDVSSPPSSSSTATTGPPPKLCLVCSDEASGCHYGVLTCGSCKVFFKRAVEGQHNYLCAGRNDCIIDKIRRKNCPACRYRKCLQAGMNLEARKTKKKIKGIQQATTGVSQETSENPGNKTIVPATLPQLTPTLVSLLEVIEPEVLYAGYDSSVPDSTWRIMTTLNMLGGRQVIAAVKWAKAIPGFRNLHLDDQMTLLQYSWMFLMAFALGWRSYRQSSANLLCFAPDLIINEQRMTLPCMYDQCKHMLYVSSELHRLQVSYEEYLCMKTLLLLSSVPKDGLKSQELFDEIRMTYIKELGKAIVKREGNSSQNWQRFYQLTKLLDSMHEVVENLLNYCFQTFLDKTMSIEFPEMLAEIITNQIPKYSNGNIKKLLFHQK
Test [7] has the same target. Briefly: GR-EFC Redistribution (AID 451; calls by dose curve; note: potency is the fitted concentration of half-maximal effect). As to conditions: CHO-K1 GR-EFC translocation, beta-gal luminescence, 2 h. The method in brief: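 CHO-K1 cells expressing nuclear EA and GR-ED fragments of b-gal; compounds titrated up to 46 uM final, 2 h at 37 C. GR nuclear translocation read as complemented b-gal luminescence after 1 h RT detection.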
Test [8] concerns the target Mitogen-activated protein kinase 10 (Mus musculus) (UniProt Q61831). Put plainly: JNK3 AlphaScreen Assay (AID 530).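 Note: kinase came from lysate of stimulated human HepG2 cells; signal reports phosphorylation of biotinylated GST-cJun 1-79 at Ser73 with 10 µM ATP; % is set by controls: 0 for no effect and ±100 for the full control effect.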 The settings on record: JNK3 lysate, c-Jun phosphorylation; series mostly up to 11.4 µM. The method in brief:
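Pre-activated (IL-1β/TNFα) JNK3 in HepG2 lysates phosphorylates biotin-GST-cJun(1-79), 10 uM ATP; anti-phospho-cJun(Ser73) AlphaScreen read at room temperature, pH 7.6 Tris buffer. Compounds pre-incubated 15 min as titrations.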
In general terms: Bead proximity is the source of the signal in Alpha formats.

The target of test [9] is 3',5'-cyclic-AMP phosphodiesterase 4B (Homo sapiens) (UniProt Q07343). Put plainly: qHTS Assay for Inhibitors of PDE-IV (AID 607; active = well fitted activation curve with a large enough effect in the main read-out, with a control signal flat, not every such curve was filed as active; note: % of control where 0% means no effect). The settings on record: HEK293 ACTOne CNG channel cells, membrane potential fluorescence; series mostly up to 22.9 µM. The gist of the method:
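ACTOne HEK293 cells carry a modified cAMP-gated CNG channel and express endogenous PDE4; plated 1000 cells/well, compounds up to 22.9 uM final. Membrane-potential dye fluorescence (ex 535/em 590) was read; parental cells received 10 uM forskolin + 100 uM RO 20-1724.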
For orientation: In qHTS, concentration-response curves come from the screen itself.

The target of test [10] is Cytochrome P450 3A4 (Homo sapiens) (UniProt P08684). Put plainly: qHTS Assay for Inhibitors and Substrates of Cytochrome P450 3A4 (AID 884; active = well fitted curve in the direction sought with a large enough effect; an effect the other way counts as inactive or inconclusive; note: potency is the fitted concentration of half-maximal effect; nearly all actives have a fitted effect of over 50% in size). The settings on record: recombinant CYP3A4, Luciferin-PPXE luminescence; series mostly up to 57.1 µM. The gist of the method:
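20 nM human CYP3A4 with 25 uM Luciferin-PPXE (at KM) in 200 mM KPO4, preincubated 10 min with compound; NADPH regeneration started a 60 min RT reaction. Luciferin detected by luminescence, normalized to 57 uM ketoconazole as full inhibition.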

For test [11] the target is unchanged. Briefly: qHTS Assay for Activators of Cytochrome P450 3A4 (AID 885; active = well fitted curve in the direction sought with a large enough effect; an effect the other way counts as inactive or inconclusive; note: nearly all actives have a fitted effect of over 65% in size). As to conditions: recombinant CYP3A4, Luciferin-PPXE luminescence, 60 min; series mostly up to 11.4 µM. The gist of the method: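 20nM CYP3A4 + 25uM Luciferin-PPXE (=KM), 200mM KPO4; cpd 10 min RT; NADPH regen, 60 min RT; stop w/ detection buffer, 20 min; luminescence. Normalized to 57 uM ketoconazole.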

Test [12] has as its target Cytochrome P450 2D6 (Homo sapiens) (UniProt P10635). Put plainly: qHTS Assay for Inhibitors and Substrates of Cytochrome P450 2D6 (AID 891; active = well fitted curve in the direction sought with a large enough effect; an effect the other way counts as inactive or inconclusive; note: nearly all actives have a fitted effect of over 60% in size; note: potency is the fitted concentration of half-maximal effect). As to conditions: recombinant CYP2D6, luciferin-ME EGE luminescence; series mostly up to 11.4 µM. The gist of the method: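 Human CYP2D6 (5 nM) with 30 uM Luciferin-ME EGE (at Km) in 100 mM KPO4, compound preincubated 10 min, then NADPH regeneration system for 60 min at room temperature. Luciferin read by luminescence; normalized to 1.43 uM quinidine.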

The target in test [13] is Cytochrome P450 2C9 (Homo sapiens) (UniProt P11712). Briefly: qHTS Assay for Inhibitors and Substrates of Cytochrome P450 2C9 (AID 883; active = well fitted curve in the direction sought with a large enough effect; an effect the other way counts as inactive or inconclusive; note: % is set by controls: 0 for no effect and ±100 for the full control effect; nearly all actives have a fitted effect of over 60% in size). The settings on record: recombinant CYP2C9, luciferin-H luminescence, 60 min; series mostly up to 11.4 µM. The method in brief: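 10nM CYP2C9 + 100uM Luciferin-H (=KM), 25mM KPO4; cpd 10 min 37C; NADPH regen, 60 min 37C; stop/detect with P450 Glo-Buffer 20 min; luminescence. Norm. to 57uM sulphaphenazole as full inhibition.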
Chain of Cytochrome P450 2C9 (Homo sapiens) (P11712 whole entry, looked up): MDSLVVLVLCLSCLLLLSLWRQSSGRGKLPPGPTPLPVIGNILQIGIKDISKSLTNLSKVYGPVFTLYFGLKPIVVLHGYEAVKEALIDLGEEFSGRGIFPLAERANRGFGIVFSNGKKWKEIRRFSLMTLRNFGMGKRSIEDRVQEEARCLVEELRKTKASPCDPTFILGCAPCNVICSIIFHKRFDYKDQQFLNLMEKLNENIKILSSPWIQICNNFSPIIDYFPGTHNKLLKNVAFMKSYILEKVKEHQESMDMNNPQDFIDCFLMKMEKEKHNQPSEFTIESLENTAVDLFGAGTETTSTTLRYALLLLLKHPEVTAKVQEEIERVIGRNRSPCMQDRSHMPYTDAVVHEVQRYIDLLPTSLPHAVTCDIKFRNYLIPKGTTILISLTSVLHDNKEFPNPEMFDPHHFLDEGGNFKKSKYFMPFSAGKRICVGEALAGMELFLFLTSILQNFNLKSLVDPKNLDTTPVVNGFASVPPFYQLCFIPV

Test [14] concerns the target Cytochrome P450 2C19 (Homo sapiens) (UniProt P33261). Briefly: qHTS Assay for Inhibitors and Substrates of Cytochrome P450 2C19 (AID 899; active = well fitted curve in the direction sought with a large enough effect; an effect the other way counts as inactive or inconclusive; note: % is set by controls: 0 for no effect and ±100 for the full control effect; nearly all actives have a fitted effect of over 60% in size). The settings on record: recombinant CYP2C19, luciferin-H EGE luminescence; series mostly up to 11.4 µM. The gist of the method: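 Luminescent read-out of luciferin formed from Luciferin-H EGE (10uM, equal to KM). Enzyme 5nM in 50mM KPO4; compound added, 10 min at 37C, then NADPH regenerating system for 60 min at 37C. Full inhibition defined by 57uM ketoconazole.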

A number with no mark means an inactive call. Inconclusive results are not listed. Activity calls are given as the source filed them. Unless noted, calls come from the whole dose curve; as a rule, active = well fitted curve in either direction with a large enough effect (not every such curve was filed as active); inconclusive = small, poorly fitted or top-dose-only effect, or another doubt; inactive = flat fitted curve, though single readings scatter.

Chain of Lysosomal acid glucosylceramidase (Homo sapiens) (P04062 whole entry, looked up): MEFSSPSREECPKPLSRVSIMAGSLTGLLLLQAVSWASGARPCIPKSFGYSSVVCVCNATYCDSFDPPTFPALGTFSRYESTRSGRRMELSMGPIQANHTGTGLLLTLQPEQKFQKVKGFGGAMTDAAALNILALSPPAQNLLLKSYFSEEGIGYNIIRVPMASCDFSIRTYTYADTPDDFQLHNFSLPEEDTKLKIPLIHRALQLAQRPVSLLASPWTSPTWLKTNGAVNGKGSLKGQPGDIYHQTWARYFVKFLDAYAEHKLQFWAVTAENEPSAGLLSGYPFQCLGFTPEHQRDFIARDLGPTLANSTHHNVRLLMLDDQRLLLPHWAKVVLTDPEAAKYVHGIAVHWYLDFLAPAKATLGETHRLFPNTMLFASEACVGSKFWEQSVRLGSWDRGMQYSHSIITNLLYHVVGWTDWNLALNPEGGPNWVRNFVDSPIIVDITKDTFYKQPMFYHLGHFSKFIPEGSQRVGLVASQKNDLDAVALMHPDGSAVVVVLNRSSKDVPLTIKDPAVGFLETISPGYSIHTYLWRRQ
Chain of Cytochrome P450 3A4 (Homo sapiens) (P08684 whole entry, looked up): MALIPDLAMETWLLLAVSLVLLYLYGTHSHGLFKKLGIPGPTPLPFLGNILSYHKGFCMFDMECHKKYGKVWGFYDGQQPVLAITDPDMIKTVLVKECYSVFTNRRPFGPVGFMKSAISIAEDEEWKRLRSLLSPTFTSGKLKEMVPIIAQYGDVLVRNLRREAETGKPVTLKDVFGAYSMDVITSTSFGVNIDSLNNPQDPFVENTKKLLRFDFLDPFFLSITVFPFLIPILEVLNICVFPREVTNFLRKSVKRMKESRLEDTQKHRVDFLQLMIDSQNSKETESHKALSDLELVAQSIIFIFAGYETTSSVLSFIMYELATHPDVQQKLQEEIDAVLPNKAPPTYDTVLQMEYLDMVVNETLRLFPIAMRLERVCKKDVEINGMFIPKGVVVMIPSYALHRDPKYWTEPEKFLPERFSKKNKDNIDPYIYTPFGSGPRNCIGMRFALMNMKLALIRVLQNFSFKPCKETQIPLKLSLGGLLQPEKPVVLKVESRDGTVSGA
Chain of Cytochrome P450 1A2 (Homo sapiens) (P05177 whole entry, looked up): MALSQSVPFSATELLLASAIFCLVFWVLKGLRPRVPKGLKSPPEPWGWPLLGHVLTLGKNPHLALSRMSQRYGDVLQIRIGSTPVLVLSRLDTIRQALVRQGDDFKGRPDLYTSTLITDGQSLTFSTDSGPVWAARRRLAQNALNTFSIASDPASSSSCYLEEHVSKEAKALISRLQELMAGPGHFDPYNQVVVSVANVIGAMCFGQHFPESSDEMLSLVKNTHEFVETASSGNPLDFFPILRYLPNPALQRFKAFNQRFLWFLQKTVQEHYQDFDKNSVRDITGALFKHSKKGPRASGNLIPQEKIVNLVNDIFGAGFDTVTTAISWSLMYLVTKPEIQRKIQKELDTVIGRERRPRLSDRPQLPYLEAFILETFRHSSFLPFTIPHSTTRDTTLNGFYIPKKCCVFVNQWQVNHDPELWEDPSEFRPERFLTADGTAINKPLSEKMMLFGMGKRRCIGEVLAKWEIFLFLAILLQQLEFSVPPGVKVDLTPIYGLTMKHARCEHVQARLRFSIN
Chain of 3',5'-cyclic-AMP phosphodiesterase 4B (Homo sapiens) (Q07343 whole entry, looked up): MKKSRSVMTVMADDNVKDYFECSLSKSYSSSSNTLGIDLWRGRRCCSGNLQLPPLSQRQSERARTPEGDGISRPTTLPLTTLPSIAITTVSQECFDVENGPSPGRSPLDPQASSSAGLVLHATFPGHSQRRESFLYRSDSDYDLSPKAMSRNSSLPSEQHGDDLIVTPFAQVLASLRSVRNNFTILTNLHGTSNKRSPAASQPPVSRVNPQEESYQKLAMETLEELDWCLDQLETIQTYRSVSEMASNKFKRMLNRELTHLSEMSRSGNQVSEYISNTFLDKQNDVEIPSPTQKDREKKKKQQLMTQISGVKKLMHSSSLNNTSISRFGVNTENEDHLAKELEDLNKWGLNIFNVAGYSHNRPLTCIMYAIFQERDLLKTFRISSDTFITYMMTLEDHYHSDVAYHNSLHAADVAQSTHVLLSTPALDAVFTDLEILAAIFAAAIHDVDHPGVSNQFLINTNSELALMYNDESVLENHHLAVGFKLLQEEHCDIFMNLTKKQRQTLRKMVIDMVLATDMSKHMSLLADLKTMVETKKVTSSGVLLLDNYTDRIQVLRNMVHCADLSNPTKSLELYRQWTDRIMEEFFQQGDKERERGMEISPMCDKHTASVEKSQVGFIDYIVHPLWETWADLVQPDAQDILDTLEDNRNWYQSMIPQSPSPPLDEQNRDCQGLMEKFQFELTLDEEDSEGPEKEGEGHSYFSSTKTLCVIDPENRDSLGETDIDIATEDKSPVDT
Chain of Cytochrome P450 2C19 (Homo sapiens) (P33261 whole entry, looked up): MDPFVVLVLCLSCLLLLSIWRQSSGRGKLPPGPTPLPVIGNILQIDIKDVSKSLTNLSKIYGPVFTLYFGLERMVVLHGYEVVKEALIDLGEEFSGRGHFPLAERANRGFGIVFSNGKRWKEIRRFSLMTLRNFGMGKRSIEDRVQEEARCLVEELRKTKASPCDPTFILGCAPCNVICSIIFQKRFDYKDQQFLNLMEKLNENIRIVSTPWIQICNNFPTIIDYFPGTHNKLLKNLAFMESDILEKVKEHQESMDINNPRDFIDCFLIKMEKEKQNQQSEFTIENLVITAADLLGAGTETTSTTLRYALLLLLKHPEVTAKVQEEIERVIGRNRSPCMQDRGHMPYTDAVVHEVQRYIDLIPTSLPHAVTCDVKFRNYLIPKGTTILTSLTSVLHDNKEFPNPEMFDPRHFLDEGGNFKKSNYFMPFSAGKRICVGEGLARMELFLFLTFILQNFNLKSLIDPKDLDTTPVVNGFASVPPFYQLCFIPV
Chain of Cytochrome P450 2D6 (Homo sapiens) (P10635 whole entry, looked up): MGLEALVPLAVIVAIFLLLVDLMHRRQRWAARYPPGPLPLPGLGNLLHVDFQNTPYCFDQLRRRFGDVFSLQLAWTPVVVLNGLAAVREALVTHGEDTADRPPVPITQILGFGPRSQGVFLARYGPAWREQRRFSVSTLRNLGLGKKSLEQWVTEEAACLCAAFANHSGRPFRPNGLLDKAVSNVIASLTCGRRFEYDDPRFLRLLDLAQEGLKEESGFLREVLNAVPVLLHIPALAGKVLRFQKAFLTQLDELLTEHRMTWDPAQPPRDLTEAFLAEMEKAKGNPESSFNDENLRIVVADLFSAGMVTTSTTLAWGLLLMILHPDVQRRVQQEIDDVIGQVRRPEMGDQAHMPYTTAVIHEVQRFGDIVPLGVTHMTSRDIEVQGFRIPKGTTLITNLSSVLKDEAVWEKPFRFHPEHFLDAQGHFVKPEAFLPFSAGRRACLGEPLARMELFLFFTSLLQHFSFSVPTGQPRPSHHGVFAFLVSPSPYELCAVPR

For `C/C(=N/Nc1ccc2ccccc2n1)c1ccccc1O`, the Potency in test [1] is greater than 11.4 µM; in [3], 1.58 µM (active); in test [6], greater than 46 µM; in test [7], greater than 9.22 µM; in test [10] it was 3.16 µM (active); in test [12], 0.794 µM (active). Further, the activity change, negative = inhibition in test [2] was 5.21%; in test [4], 2.32%. The activity, negative = inhibition in [5] was 7.92%. Besides, the Potency result in test [8], in [9] and in test [11] was “inactive” throughout.
`O=c1oc2cc(N=Cc3ccc4c(c3)OCO4)ccc2c2ccccc12`: the Potency was greater than 11.4 µM in test [1]; 0.00794 µM (active) in [3]; greater than 46 µM in test [6]; greater than 9.22 µM in test [7]; 3.98 µM (active) in test [10]. The results for the activity change, negative = inhibition in test [2] and in test [4] were 7.4% and 12.7%, respectively. Further, the activity, negative = inhibition in test [5] is -1.72%. The Potency result in [8], in test [9] and in [11] was “inactive” in each case.
As for `COc1ccc(C[C@@H]2C(=O)N[C@H](C)C(=O)N(C)[C@@H]3Cc4ccc(cc4)Oc4cc(ccc4O)C[C@H](C(=O)N[C@@H](C)C(=O)N[C@H](C)C(=O)N2C)N(C)C3=O)cc1`, the Potency is greater than 11.4 µM in test [1], greater than 46 µM in test [6], greater than 9.22 µM in [7] and 3.98 µM (active) in test [10]. Further, the activity change, negative = inhibition in [2] was -121% (active); in test [4], -132% (active). The Potency entry in test [3], in [8], in test [9] and in [11] was “inactive” throughout. The activity, negative = inhibition in [5] is -104% (active).
For the compound `Nc1ncnc2nc[nH]c12.Nc1ncnc2nc[nH]c12.[Cl][Pt]([Cl])([Cl])[Cl]`, the Potency in test [1] was greater than 11.4 µM; in [6], greater than 46 µM; in test [7] it was greater than 9.22 µM. For the same compound, the activity change, negative = inhibition was -1.02% in test [2], 13.2% [at 2.29 µM] in [3] and 4.22% in test [4]. The activity, negative = inhibition in test [5] is -3.14%. In addition, the Potency entry in test [8], in [9], in test [13], in test [12] and in test [14] was “inactive” each time.
On to `COc1ccc2c(c1)Cc1cc(N=[N+]([O-])c3ccc4c(c3)Cc3cc(OC)ccc3-4)ccc1-2`, for which the Potency in test [1] was greater than 11.4 µM; in test [3], 1.58 µM (active); in test [6] it was greater than 46 µM; in [7], greater than 9.22 µM; in [10], 5.01 µM (active). For the same compound, the activity change, negative = inhibition is -9.92% in [2] and -17.3% in test [4]. In addition, the activity, negative = inhibition in test [5] is -1.13%. The Potency result in test [8], in [9] and in [11] was “inactive” in each case.
As for `Nc1[nH]c(=S)[nH]c(=O)c1N=Nc1c(Br)cc(S(N)(=O)=O)cc1Br`, the Potency was greater than 11.4 µM in test [1], 3.16 µM (active) in [3], greater than 46 µM in test [6] and greater than 9.22 µM in test [7]. Besides, the activity change, negative = inhibition in [2] is 1.56%; in [4], -0.337%. The activity, negative = inhibition in [5] is 12%. The Potency result in [8], in [9], in [13] and in [14] was “inactive” each time.
Turning to `CN1CCN(Cc2nc3cccc4c3c([n+]2[O-])-c2ccccc2-4)CC1`, the Potency in test [1] is greater than 11.4 µM; in [3], 1.26 µM (active); in test [6], greater than 46 µM; in [7] it was greater than 9.22 µM. The activity change, negative = inhibition in test [2] was -4.75%; in test [4], 9.77%. The activity, negative = inhibition in test [5] is 6.12%. Further, the Potency result in test [8], in test [9] and in test [11] was “inactive” in each case.

The values are drawn from PubChem BioAssay (NCATS).
